# Screening data from PubChem.
# FBW7 act: FBW7 E3 ligase activators, primary screen, biochemical, AlphaScreen, human | F-box/WD repeat-containing protein 7 (Homo sapiens), Q969H0 | AlphaScreen FBW7–phospho-cyclin E peptide binding, activator screen | normalized activity (activation), % at 26.1 µM | 650,000 compounds, 0.13% hits | AID 1259310, 2017; in the data active = normalized activity above about 1.9%;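 note: purified mutant Fbw7 with reduced substrate affinity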
# Target sequence (Q969H0 whole entry, looked up): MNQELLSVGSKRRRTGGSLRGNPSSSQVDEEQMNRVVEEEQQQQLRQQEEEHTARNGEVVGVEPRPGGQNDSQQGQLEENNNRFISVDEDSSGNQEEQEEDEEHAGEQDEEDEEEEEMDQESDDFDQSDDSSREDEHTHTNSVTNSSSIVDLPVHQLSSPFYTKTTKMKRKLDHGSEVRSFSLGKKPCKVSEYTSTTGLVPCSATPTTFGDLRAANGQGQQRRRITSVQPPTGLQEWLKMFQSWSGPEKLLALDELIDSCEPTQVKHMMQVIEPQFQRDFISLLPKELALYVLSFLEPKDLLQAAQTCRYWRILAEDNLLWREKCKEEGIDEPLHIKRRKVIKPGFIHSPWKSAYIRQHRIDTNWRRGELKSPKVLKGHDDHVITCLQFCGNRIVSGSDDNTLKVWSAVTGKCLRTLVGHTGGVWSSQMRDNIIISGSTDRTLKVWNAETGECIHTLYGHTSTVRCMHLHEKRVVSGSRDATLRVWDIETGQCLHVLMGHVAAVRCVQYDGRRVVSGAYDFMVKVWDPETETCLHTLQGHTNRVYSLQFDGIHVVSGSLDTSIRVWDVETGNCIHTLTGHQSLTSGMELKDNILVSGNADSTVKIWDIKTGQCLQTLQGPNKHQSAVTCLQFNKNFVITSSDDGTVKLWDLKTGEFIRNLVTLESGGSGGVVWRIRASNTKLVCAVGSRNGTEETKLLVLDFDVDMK
# MITF inh: MITF inhibitors, primary screen, biochemical, AlphaScreen, human. Microphthalmia-associated transcription factor (Homo sapiens), O75030. AlphaScreen MITF homodimerization, bead proximity signal. inhibition, % at 2.6 µM. 650,000 compounds, 0.91% hits. AID 1259374, 2018; in the data active = inhibition above about 50%;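 note: 0% = vehicle wells with protein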
# TEAD-YAP block: TEAD-YAP interaction inhibition, primary screen, TEAD-YAP interaction inhibitor project, luminescence, HEK-TIYL cells; AID 1259422, 2018; inhibition, % at 9.12 µM; 640,000 compounds, 1.4% hits; TEAD-Gal4/YAP UAS-luciferase luminescence; in the data active = inhibition above about 32%;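 note: 0% = median of test compound wells and 100% = reference inhibitor wells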
# GPR151 ag: activators of human GPR151, primary screen, cell-based, PathHunter beta-arrestin, luminescence; G-protein coupled receptor 151 (Homo sapiens), Q8TDV0; PathHunter beta-arrestin GPR151 cells; activation, % at 11.2 µM; 650,000 compounds, 1% hits; AID 1508602, 2020; in the data active = activation above about 4.9%;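 note: 0% = median of compound wells and 100% = cells with positive control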
# Active calls of the source: *. Most compounds without a hit are left out; they make up all but 3.5% or so of the library.
SMILES,FBW7 act,MITF inh,TEAD-YAP block,GPR151 ag
Cc1ccc(/C=C2/SC(=S)N(CCCCCC(=O)O)C2=O)o1,-0.3,39.8,38.7*,2.3
O=Cc1cccc(NC(=O)c2ccc(Cl)cc2Cl)c1,-0.1,-0.3,-32.6,-7.4
CC(C)(C)c1ccc(C2=N/C(=C\c3ccc(Br)cc3)C(=O)O2)cc1,0.1,-13.1,8.0,0.9
O=C1NC2(CCN(C(=O)c3csc4c3CCCC4)CC2)Nc2ccccc21,-0.1,20.6,40.4*,-1.3
Cc1ccc2oc(=O)cc(CSc3nc(C)cc(C)c3C#N)c2c1,0.1,-7.5,50.9*,-2.2
CCOC(=O)CSCc1nc(-c2ccc(C)cc2)oc1C,-0.2,-5.8,79.8*,0.1
CCOc1ccc(C(=O)OCC(=O)c2[nH]c(C)c(C(C)=O)c2C)cc1OCC,0.4,13.7,-8.5,-0.4
CCN(CC)C(=O)Cn1c(C)c(C#N)c2ccccc21,1.9*,18.2,3.1,-0.4
CC1(C)Cc2nc3sc4c(SCC(=O)O)ncnc4c3cc2CO1,0.1,4.0,47.0*,-0.9
Cc1ccc(NC(=O)COc2ccc(Cl)cc2Cl)nc1,0.8,4.2,69.9*,-2.9
CCNC(=O)N1CCN(c2nccnc2NS(=O)(=O)c2c(C)noc2C)CC1,0.2,21.7,8.8,-0.7
O=C(Nc1noc2ncccc12)c1ccccc1F,-0.4,-5.1,83.4*,-3.5
Cc1cc(NCc2cccc(C(F)(F)F)c2)nc(N2CCCC2CO)n1 (stereo not drawn),0.2,-0.4,41.8*,3.4
Cc1ccccc1CSc1nc(-c2cccs2)ccc1C#N,-0.1,-6.0,53.1*,0.4
Cc1ccc(/C=N/NC(=O)C2COc3ccccc3O2)cc1 (stereo not drawn),0.0,18.5,51.2*,-0.1
CCC(=O)NC(c1cccs1)c1cc([N+](=O)[O-])c2cccnc2c1O (stereo not drawn),-0.8,45.1,1.7,0.6
c1ccc2[nH]c(CNc3nc(N4CCN(Cc5ccc6c(c5)OCO6)CC4)nc4c3ncn4C3CCCCC3)nc2c1,-0.1,-1.2,41.0*,2.8
Cc1n[nH]c(C)c1CCC(=O)N/N=C/c1ccc(Br)cc1,0.1,10.4,4.8,-0.3
CCOc1c(Br)cc(C(=O)NN)cc1OC,0.1,-1.1,51.7*,0.6
c1nc(NCC2CCCO2)c2c3c(sc2n1)CCCC3 (stereo not drawn),0.1,-1.3,-2.1,1.2
Cc1ccc(NC(=O)c2scc3c2CCCC3)cc1,0.1,-0.4,29.7,-2.6
CCOc1ccccc1C(=O)Nc1ccc2nc(N3CCOCC3)cc(C)c2c1,0.0,0.6,8.3,2.0
COc1cccc(-n2c(SCC(=O)Nc3nccs3)nnc2-c2cccnc2)c1,0.0,3.6,-3.1,-0.6
Cc1ccc(C(=O)N/N=C/c2ccc([N+](=O)[O-])o2)cc1,0.0,-0.9,39.9*,0.6
Cn1c(=O)cc(N2CCN(c3cccc(Cl)c3)CC2)[nH]c1=O,-0.1,-5.1,37.8*,-0.6
SMILES,FBW7 act,MITF inh,TEAD-YAP block,GPR151 ag
Cc1ccc(CN(CC(N)=O)S(=O)(=O)c2c(C)cc(C)cc2C)cc1,-0.1,-3.7,-8.5,1.6
CCn1nc(-c2ccccn2)nc2c(=O)n(C)c(=O)nc1-2,-0.4,21.3,97.0*,-2.3
CCN(CC)C(=O)C1CCCN(c2nc(NC3CC3)c3ncn(C4CCCCC4)c3n2)C1 (stereo not drawn),-0.3,-0.7,28.5,1.9
COc1ccc(C(=O)Nn2c(SCC(=O)NCc3ccccc3)nc3ccccc3c2=O)cc1,0.0,-3.9,73.8*,0.2
O=C(N/N=C/c1ccc2ncccc2c1)c1ccco1,0.0,10.8,41.1*,-8.8
COc1ccc(N(/C=C2\Sc3ccccc3C2=O)C(=O)c2ccc(C)cc2)cc1,-0.4,-6.7,41.3*,-8.8
CCOc1cc([N+](=O)[O-])cc(/C=N/NC(=O)COc2c(C)ccc(C)c2C)c1O,0.1,-2.9,0.0,1.8
CNc1c2ccccc2nc2ccccc12,0.1,-13.7,70.9*,-0.4
Nc1cc(-c2ccccc2)nc2ccccc12,-0.1,3.4,13.5,-0.8
CCOC(=O)c1cccc(NC(=O)COc2ccc(Cl)cc2Cl)c1,0.1,7.4,81.3*,3.9
O=C1CC[C@@H](C(=O)N2CCC(Oc3ccc(C(=O)NCCc4ccccc4)cc3)CC2)N1,-0.1,0.4,39.9*,0.4
O=C(Nc1ccc(-c2nc3ccccc3o2)cc1)C1CCN(C(=O)C2CCCC2)CC1,0.0,51.8*,-11.1,-0.8
COc1ccc(OCC(=O)Nc2ccc(-c3nc4ccc(C)cc4s3)cc2)cc1,0.7,15.9,38.9*,1.7
O=C(COc1ccc(Cl)cc1)Nc1ccc(Br)cn1,0.2,9.4,-14.6,1.4
COCC(C)n1c(C)cc(C(=O)COC(=O)c2n[nH]c3ccccc23)c1C (stereo not drawn),0.2,17.9,88.3*,-2.3
O=C(O)c1ccc(-c2cnc3ccc(NCCCO)nn23)cc1,0.2,11.9,0.1,-0.4
CCOc1ccc(Br)cc1S(=O)(=O)NC1CC(C)(C)NC(C)(C)C1,0.6,19.7,7.3,-1.7
Cn1cc(CNc2nncc(-c3ccc(Cl)cc3)n2)cn1,0.0,5.9,0.5,1.4
COc1ccc(C(=O)Nn2c(SCC(=O)NCC3CCCO3)nc3ccccc3c2=O)cc1 (stereo not drawn),-0.1,-3.8,83.8*,-0.9
COc1ccccc1CNc1ccccc1SC,0.0,-17.2,3.8,-0.1
c1csc(-c2cn3nc4c(nc3n2)CCCC4)c1,-0.2,2.2,33.6*,-5.6
O=C1/C(=C\N(C(=O)c2ccccc2)c2ccccc2)Sc2ccccc21,-0.3,-0.8,3.0,-2.8
COc1ccc(NC(c2cccnc2)c2ccc3cccnc3c2O)cc1 (stereo not drawn),-2.0,58.9*,0.6,-0.2
CCCOC(=O)c1ccc(NC(=O)CSc2ccccc2)cc1,0.0,3.0,-10.6,0.2
CN(C)CCNC(=S)Nc1ccc(F)cc1,0.0,-24.3,4.9,-0.5
CCN(CC)c1ccc(Nc2nc(Nc3ccc(N(CC)CC)cc3)nc(Sc3nc4ccccc4s3)n2)cc1,0.0,8.2,-6.5,1.7
Cc1ccc(CN(C)S(=O)(=O)c2ccc3ccccc3c2)cc1,0.2,-4.4,9.5,2.3
COc1ccc(CN2CCN(C(=O)c3ccccc3)CC2)cc1Br,0.0,46.2,6.0,-1.9
